High-throughput results deposited in PubChem by Johns Hopkins Ion Channel Center.
KCNQ2 block: inhibitors of rat KCNQ2 potassium channel; CHO-K1 KCNQ2, FluxOR thallium flux, 20 min; hits give low values; B-score at 10 µM; hit rate 1.1% among 310,000;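 active = fluorescence ratio B-score at most minus 3 library SDs, with starting brightness B-score within 2 library SDs, cut at about -5.5 in these data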
KCNQ2 enhance: KCNQ2 (rat) channel potentiation | O88943 | CHO-K1 KCNQ2, FluxOR thallium flux fluorescence; hits give high values | B-score at 10 µM | hit rate 0.54% among 310,000;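 active = fluorescence ratio B-score at least 3 SD of library B-scores, with initial fluorescence B-score within 3 of them, cut at about 5.3 in these data; same plate scores as AID 2156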;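 also: B-score of peak minus minimum over baseline fluorescence ratio after K+ and Tl+ stimulus; positive B-score means potentiation of KCNQ2 with more thallium influx and brighter signal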
Kir21 confirm: confirmation of mouse Kir2.1 potassium channel inhibitors. shares compounds with KCNQ2 enhance. Kir2.1-expressing cells, FluxOR thallium flux fluorescence; hits give low values. Tl flux remaining, % of negative control (hits give low values), % at 10 µM. hit rate 41% among 2,300. AID 2032;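 active = Primary-screen hit whose thallium flux fell at least 3 control SD below untreated wells in both duplicates, with normal baseline fluorescence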;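 also: 0% = blank wells without stimulus and 100% = stimulated no-compound controls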
HEK293 Tl flux: parental HEK293 activity in Kir2.1 inhibitor counter-screen; parental HEK293 cells, FluxOR thallium flux fluorescence; 0% = unstimulated blank wells; AID 2105; shares compounds with KCNQ2 enhance; FluxOR signal as % of negative control (100 = no effect), % at 10 µM; hit rate 19% among 2,300;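 active = dye signal at least 3 control SD above or below untreated wells in both duplicates, raw fluorescence within 3, either direction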;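 also: percent is based on the flux ratio of peak minus minimum fluorescence over baseline F0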
CHO-K1 Tl ctr: counter-screen for KCNQ2 potentiators: effect in parental CHO-K1 cells. shares compounds with KCNQ2 enhance. FluxOR thallium flux fluorescence; zero = vehicle mean+3SD, 100% = vehicle-minus-blank window. activity increase over 3SD of controls, % at 10 µM. hit rate 43% among 1,200. AID 2282;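 active = signal rise of at least 3 SD above the untreated control mean, in both duplicate wells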;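 also: counter screen of KCNQ2 potentiator hits so any rise reflects channel-independent effects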
KCNQ1 sel pot: human KCNQ1 counter-target activity of KCNQ2 potentiators. hit rate 28% among 1,200. CHO KCNQ1 stable, FluxOR thallium flux fluorescence; beyond 3SD, as % of vehicle-control signal. shares compounds with KCNQ2 enhance. AID 2283. activation over 3SD threshold, % at 10 µM;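 active = fluorescence ratio rise of at least 3 SD of vehicle wells above their mean, in both replicate wells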;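 also: 0% = vehicle mean plus 3 SD and 100% = vehicle minus unstimulated blank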
Target sequence (P51787 whole entry, looked up): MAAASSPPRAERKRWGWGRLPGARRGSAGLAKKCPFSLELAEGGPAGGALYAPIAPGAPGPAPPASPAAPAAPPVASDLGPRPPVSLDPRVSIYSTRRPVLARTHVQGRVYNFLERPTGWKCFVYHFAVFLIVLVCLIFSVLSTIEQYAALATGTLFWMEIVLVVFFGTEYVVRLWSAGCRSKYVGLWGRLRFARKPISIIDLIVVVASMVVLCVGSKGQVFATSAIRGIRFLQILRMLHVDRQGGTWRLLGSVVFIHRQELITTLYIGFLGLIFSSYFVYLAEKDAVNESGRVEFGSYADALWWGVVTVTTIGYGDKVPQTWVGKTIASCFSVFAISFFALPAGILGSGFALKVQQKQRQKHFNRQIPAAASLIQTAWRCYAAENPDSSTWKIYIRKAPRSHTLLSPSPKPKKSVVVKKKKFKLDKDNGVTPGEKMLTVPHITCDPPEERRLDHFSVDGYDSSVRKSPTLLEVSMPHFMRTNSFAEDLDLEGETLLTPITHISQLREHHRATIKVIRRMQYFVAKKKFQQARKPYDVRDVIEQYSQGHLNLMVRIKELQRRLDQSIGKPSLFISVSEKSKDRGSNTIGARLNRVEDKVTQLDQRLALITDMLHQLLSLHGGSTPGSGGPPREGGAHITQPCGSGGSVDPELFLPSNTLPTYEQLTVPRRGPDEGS
KCNQ2 pot confirm: rat KCNQ2 channel potentiator confirmation | shares compounds with KCNQ2 enhance | CHO-KCNQ2 cells, FluxOR thallium flux fluorescence | potentiation, less the hit threshold, % at 10 µM | hit rate 68% among 1,200 | AID 2287;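 active = fluorescence ratio rising 3 SD or more over the vehicle control mean in both replicates, plus primary screen hit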;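 also: peak minus minimum thallium fluorescence divided by baseline after K/Tl stimulus; 0% = vehicle mean plus 3 SD and 100% = vehicle minus unstimulated blank difference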
Kir2-1 sel: selectivity of KCNQ2 potentiators: effect on mouse Kir2.1; hit rate 2% among 1,200; activity over 3SD threshold, % at 10 µM; AID 2345; shares compounds with KCNQ2 enhance; HEK293 Kir2.1, FluxOR thallium flux fluorescence;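 active = fluorescence ratio rise of at least 3 SD above the vehicle-control mean, seen in both replicates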;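 also: 0% = vehicle mean plus 3 SD and 100% = vehicle minus no-stimulus blank window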
KCNQ2 W236L MoA: rat KCNQ2 W236L mutant potentiation by KCNQ2 potentiators; shares compounds with KCNQ2 enhance; CHO KCNQ2-W236L, automated patch clamp current; current increase over 3SD of negative controls (%), hits give high values, % at 25 µM; hit rate 10% among 940; AID 2558;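 active = current increase at least 3 SD of the untreated controls above them in both duplicate recordings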
An asterisk follows results filed as active. An excerpt weighted towards active compounds, which were near 1.6% of everything screened.

Screening O=C(COc1cccc2ccccc12)Nc1cc(Cl)ccc1C(=O)O returned KCNQ2 block inactive and KCNQ2 enhance 4.6.
Screening CCn1c(=O)n(CC)c2cc(NC(=O)C(C)c3ccccc3)c(Br)cc21 (stereo not given) returned KCNQ2 block inactive, KCNQ2 enhance 22*, Kir21 confirm inactive, HEK293 Tl flux inactive, CHO-K1 Tl ctr -8, KCNQ1 sel pot -24, KCNQ2 pot confirm 95*, Kir2-1 sel -24 and KCNQ2 W236L MoA inactive.
For N#C/C(=C\c1cccc(Br)c1)C(=O)N1CCCCC1 the results were KCNQ2 block -8.5*, KCNQ2 enhance -8.5, Kir21 confirm 45%* and HEK293 Tl flux inactive.
For Cc1ccc(CSc2nnc([C@@H]3CCCN3C(=O)OC(C)(C)C)o2)cc1 the results were KCNQ2 block inactive, Kir21 confirm 50%* and HEK293 Tl flux 66%*.
CCOC(=O)Cn1c2ccc(OC)cc2c2nc3ccccc3nc21 was read as KCNQ2 block inactive.
Cc1ccc(NC(=O)CN(C)CC(=O)NC2CCCc3ccccc32)cc1 (stereo not given) was read as KCNQ2 block inactive.
OCCN1CCN(Cc2cc(Cl)c3cccnc3c2O)CC1 was read as KCNQ2 block inactive and KCNQ2 enhance 1.
`CC(C)Oc1ccc(CN2CCC(n3nccc3NC(=O)C3CC3)CC2)cc1` gave KCNQ2 block inactive and KCNQ2 enhance 0.45.
`Cn1cccc1Cc1nnc(SCC(=O)NCc2ccco2)n1-c1ccc(F)cc1` gave KCNQ2 block inactive and KCNQ2 enhance 0.07.
Screening CC(C)CC(=O)/C(=C\c1ccc(Cl)cc1Cl)n1cncn1 returned KCNQ2 block -5.6*, KCNQ2 enhance -5.6, Kir21 confirm 44%* and HEK293 Tl flux inactive.
`COc1ccc(Cl)cc1NS(=O)(=O)c1ccc(OC)c(OC)c1` gave KCNQ2 block inactive, Kir21 confirm 51%* and HEK293 Tl flux 140%*.
For O=C1CCN(CCc2ccccc2)CCN1[C@H](CSc1ccccc1)c1ccccc1 the results were KCNQ2 block inactive.
`O=C(Nc1cccc(Cl)c1N1CCCC1)c1ccc([N+](=O)[O-])o1` gave KCNQ2 block inactive and KCNQ2 enhance 0.07.
`COc1ccc(C(C)C)cc1S(=O)(=O)N1CCC(C(=O)N2CCN(C)CC2)CC1` gave KCNQ2 block inactive.
Screening CCC1(c2ccc(F)cc2)NC(=O)N(CC(=O)Nc2ccc(N3CCCCC3)cc2)C1=O (stereo not given) returned KCNQ2 block inactive.
`Oc1ccccc1CNc1ccc(OC(F)(F)F)cc1` gave KCNQ2 block inactive.
Screening S=c1nc(-c2ccc(Br)cc2)[nH]c2ccccc12 returned KCNQ2 block inactive, KCNQ2 enhance 26*, Kir21 confirm inactive, HEK293 Tl flux 452%*, CHO-K1 Tl ctr -3, KCNQ1 sel pot -4, KCNQ2 pot confirm 40*, Kir2-1 sel -8 and KCNQ2 W236L MoA inactive.
Screening COCc1ccc(CN2CCCC(C(=O)Nc3ccc(-c4cscn4)cc3)C2)o1 (stereo not given) returned KCNQ2 block inactive.
`O=C(COc1ccc(C(=O)O)cc1)Nc1cccc(C(F)(F)F)c1` gave KCNQ2 block inactive and KCNQ2 enhance 0.74.
CCOC(=O)C1(CC2CCCCO2)CCN(C(=O)NCc2ccccc2)CC1 (stereo not given) was read as KCNQ2 block inactive.
`O=c1c2cc(Br)ccc2nc(-c2ccc(Cl)cc2)n1O` gave KCNQ2 block inactive, KCNQ2 enhance 17*, Kir21 confirm inactive, HEK293 Tl flux 566%*, CHO-K1 Tl ctr -8, KCNQ1 sel pot 41*, KCNQ2 pot confirm 93*, Kir2-1 sel 15* and KCNQ2 W236L MoA inactive.
Screening CCc1cc(/C(Cc2ccccn2)=N\O)c(O)cc1O returned KCNQ2 block inactive.
COCCNCC(O)CON=C1c2ccccc2-c2ccccc21 (stereo not given) was read as KCNQ2 block inactive, Kir21 confirm 32%* and HEK293 Tl flux inactive.
`COc1ccc(S(=O)(=O)n2ccc(-c3ccc4c(c3)CCC(C)(C)O4)n2)cc1` gave KCNQ2 block inactive, KCNQ2 enhance 8.2*, Kir21 confirm inactive, HEK293 Tl flux inactive, CHO-K1 Tl ctr 3.8*, KCNQ1 sel pot -18, KCNQ2 pot confirm -10 and Kir2-1 sel -29.
For CN1CCN(c2ccc(Cl)cc2NC(=O)CCN2C(=O)c3ccccc3C2=O)CC1 the results were KCNQ2 block inactive and KCNQ2 enhance 0.02.
For OC1CN=C2CCCc3c2n(c2ccc(Cl)cc32)C1 (stereo not given) the results were KCNQ2 block inactive.
COc1ccc(CCN2CC(C(=O)NC3CCCCC3)CC2=O)cc1OC (stereo not given) was read as KCNQ2 block inactive and KCNQ2 enhance 0.21.
`O=C(CSc1nnc(-c2ccc(O)cc2)n1Cc1ccco1)c1cccs1` gave KCNQ2 block inactive and KCNQ2 enhance 0.02.
`COc1ccc(NC(=S)NCCc2ccccc2)c(C)c1` gave KCNQ2 block inactive.
CCOC(=O)c1ccc(NC(=O)COc2ccc(CNCCO)cc2OCC)cc1 was read as KCNQ2 block inactive and KCNQ2 enhance 0.04.
O=C(CNC(=S)N(Cc1ccccc1)Cc1cccnc1)NC1CCCC1 was read as KCNQ2 block inactive.
CCOC(=O)N1CCN(C(=O)CNS(=O)(=O)c2c(C)cc(C)cc2C)CC1 was read as KCNQ2 block inactive and KCNQ2 enhance 1.4.
For COC(=O)c1cc2nc(-c3ccccc3)cc(C)n2n1 the results were KCNQ2 block inactive and KCNQ2 enhance 1.6.
`CC(=O)c1cccc(NC(=O)c2ccccc2N(C)S(=O)(=O)c2ccc(C)cc2)c1` gave KCNQ2 block inactive.
